The results in this text go back to PMC7862700, “An all-to-all approach to the identification of sequence-specific readers for epigenetic DNA modifications on cytosine”.

Experiment in all cases: DAPPL (digital affinity profiling via proximity ligation, sequencing); 10 mM Tris-HCl pH 7.5, 50 mM NaCl, 1 mM DTT, 4% glycerol, room temperature, 30 min; GST-TFs on glutathione beads, 16-mer random dsDNA library, 0.1% formaldehyde crosslink after washing; high values mean tight binding
For one experiment, the target named is T1, FLI1 (Homo sapiens, UniProt Q01543 1-452).
T1 sequence: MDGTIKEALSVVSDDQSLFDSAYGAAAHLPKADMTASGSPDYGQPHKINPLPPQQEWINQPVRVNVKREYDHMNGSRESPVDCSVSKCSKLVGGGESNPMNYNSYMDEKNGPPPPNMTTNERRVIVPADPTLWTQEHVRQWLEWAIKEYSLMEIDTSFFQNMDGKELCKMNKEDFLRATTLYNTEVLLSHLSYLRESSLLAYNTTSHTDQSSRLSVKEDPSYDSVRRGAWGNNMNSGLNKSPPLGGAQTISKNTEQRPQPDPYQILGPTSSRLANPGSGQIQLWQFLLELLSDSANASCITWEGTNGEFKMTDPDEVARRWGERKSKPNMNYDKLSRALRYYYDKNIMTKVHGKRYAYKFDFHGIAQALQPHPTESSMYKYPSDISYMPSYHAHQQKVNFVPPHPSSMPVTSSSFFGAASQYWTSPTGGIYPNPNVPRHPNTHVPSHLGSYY
As to conditions: protein: recombinant; tags: N-terminal GST; dsDNA, one strand shown. Put shortly: (§1)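 A tag-only sample was pooled with DNA-barcoded human transcription factors that had been expressed in yeast as GST fusions and captured on glutathione beads. The pools were incubated for 30 min at room temperature with 200 nmole of a random double-stranded 16-mer DNA library in Tris/NaCl/DTT/glycerol buffer, then washed, crosslinked with 0.1% formaldehyde, proximity-ligated (BsaI/T4 ligase, 1 h, 37 °C), PCR-amplified and sequenced on an Illumina NextSeq500. Binding signal is each hexamer's read frequency for a factor divided by its frequency for the tag-only sample.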

A further experiment has as its target T2, ELK1 (Homo sapiens, UniProt P19419 1-428).
T2 sequence: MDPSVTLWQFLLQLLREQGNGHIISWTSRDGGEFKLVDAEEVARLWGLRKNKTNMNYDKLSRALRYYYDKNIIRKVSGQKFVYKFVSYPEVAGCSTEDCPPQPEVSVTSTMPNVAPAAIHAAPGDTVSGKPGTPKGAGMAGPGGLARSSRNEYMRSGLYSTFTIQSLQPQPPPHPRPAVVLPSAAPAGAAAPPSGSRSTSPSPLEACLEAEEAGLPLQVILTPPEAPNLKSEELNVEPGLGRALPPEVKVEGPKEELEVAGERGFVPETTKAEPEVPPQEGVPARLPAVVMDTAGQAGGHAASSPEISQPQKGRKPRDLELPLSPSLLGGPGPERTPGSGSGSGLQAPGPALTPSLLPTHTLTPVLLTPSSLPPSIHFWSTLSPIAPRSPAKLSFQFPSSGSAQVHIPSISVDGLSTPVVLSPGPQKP
To be noted: protein: recombinant; tags: N-terminal GST; dsDNA, one strand shown. Put shortly: as §1

A further experiment concerns the target T3, GABPA (Homo sapiens, UniProt Q06546 1-454).
T3 sequence: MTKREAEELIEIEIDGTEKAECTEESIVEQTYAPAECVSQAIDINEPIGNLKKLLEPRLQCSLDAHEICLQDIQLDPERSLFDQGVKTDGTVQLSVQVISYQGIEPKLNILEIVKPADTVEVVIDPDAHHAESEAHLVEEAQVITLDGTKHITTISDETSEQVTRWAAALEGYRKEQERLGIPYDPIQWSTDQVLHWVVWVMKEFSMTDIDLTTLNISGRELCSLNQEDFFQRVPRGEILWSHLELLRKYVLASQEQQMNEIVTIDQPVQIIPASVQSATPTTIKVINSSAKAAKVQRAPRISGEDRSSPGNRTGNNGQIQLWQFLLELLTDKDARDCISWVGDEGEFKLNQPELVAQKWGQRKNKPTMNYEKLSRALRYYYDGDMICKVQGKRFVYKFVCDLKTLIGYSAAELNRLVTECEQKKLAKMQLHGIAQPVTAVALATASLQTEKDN
To be noted: protein: recombinant; tags: N-terminal GST; dsDNA, one strand shown. Put shortly:
as §1

A further experiment has as its target T4, ERG (Homo sapiens, UniProt P11308 1-479).
T4 sequence: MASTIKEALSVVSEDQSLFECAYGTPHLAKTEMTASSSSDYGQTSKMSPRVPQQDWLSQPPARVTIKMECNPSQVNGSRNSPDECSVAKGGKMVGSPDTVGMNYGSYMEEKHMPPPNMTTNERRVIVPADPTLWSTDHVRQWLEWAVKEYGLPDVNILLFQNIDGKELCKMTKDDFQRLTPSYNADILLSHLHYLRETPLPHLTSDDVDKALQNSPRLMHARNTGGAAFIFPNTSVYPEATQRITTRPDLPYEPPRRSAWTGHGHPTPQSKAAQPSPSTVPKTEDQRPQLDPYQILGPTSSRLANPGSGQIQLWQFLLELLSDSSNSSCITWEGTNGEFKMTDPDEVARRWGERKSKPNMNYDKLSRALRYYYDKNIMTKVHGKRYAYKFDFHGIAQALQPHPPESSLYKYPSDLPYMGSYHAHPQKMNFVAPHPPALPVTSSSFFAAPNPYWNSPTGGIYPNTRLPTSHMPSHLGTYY
To be noted: protein: recombinant; tags: N-terminal GST; dsDNA, one strand shown. Put shortly:
as §1

In a further experiment the target is ELF1 (Homo sapiens, UniProt P32519 1-619). As to conditions: protein: recombinant; tags: N-terminal GST; dsDNA, one strand shown. Put shortly: as §1
Chain of ELF1 (P32519 whole entry): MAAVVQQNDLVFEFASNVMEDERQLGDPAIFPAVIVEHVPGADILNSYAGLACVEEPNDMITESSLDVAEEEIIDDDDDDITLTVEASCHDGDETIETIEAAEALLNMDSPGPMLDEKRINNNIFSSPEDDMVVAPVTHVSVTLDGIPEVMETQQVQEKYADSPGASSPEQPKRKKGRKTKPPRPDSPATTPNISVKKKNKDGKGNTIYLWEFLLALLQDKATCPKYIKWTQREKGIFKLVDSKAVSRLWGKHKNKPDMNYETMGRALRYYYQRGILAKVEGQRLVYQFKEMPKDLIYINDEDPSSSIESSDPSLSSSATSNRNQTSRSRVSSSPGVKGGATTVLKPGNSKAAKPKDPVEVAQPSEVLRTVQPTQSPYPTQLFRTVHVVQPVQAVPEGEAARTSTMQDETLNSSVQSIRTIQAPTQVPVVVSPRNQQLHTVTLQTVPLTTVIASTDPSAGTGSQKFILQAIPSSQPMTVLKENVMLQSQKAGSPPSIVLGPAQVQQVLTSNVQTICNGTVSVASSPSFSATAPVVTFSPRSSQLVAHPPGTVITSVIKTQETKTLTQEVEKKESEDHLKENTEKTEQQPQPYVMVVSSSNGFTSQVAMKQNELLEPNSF
Another experiment addresses T5, EHF (Homo sapiens, UniProt Q9NZC4 1-300).
T5 sequence: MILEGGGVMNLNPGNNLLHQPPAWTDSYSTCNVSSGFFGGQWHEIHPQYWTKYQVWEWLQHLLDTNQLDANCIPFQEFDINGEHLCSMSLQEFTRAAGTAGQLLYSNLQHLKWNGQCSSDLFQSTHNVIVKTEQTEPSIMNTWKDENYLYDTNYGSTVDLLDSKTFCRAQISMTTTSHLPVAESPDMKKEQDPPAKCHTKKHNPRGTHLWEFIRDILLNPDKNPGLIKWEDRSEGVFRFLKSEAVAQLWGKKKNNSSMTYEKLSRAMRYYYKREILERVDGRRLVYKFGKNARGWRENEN
As to conditions: protein: recombinant; tags: N-terminal GST; dsDNA, one strand shown. Put shortly: as §1

The target in the next experiment is SPI1 (Homo sapiens, UniProt P17947 1-270). As to conditions: protein: recombinant; tags: N-terminal GST; dsDNA, one strand shown. In outline: as §1
In the next experiment the target is SPIB (Homo sapiens, UniProt Q01892 1-262). As to conditions: protein: recombinant; tags: N-terminal GST; dsDNA, one strand shown. Put shortly: as §1
Chain of SPIB (Q01892 whole entry): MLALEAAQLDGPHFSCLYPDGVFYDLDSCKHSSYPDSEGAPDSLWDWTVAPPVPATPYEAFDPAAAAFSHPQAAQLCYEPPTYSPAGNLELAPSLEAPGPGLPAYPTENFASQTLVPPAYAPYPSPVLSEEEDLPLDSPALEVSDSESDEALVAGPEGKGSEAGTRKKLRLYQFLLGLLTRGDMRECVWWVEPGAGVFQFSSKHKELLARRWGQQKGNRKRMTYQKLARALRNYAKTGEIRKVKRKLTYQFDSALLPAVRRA
Another experiment concerns the target T6, ELK3 (Homo sapiens, UniProt P41970 1-407).
T6 sequence: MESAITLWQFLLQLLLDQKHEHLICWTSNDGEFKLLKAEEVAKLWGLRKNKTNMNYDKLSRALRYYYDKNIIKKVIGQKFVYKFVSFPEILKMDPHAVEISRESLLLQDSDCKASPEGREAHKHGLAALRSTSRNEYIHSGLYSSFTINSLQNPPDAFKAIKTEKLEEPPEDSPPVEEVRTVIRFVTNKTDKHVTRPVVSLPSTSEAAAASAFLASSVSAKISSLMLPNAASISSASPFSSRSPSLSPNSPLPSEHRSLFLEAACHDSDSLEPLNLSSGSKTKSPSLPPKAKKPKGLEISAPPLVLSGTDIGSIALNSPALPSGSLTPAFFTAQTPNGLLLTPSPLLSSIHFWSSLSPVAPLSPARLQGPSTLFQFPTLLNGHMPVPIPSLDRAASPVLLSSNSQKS
To be noted: protein: recombinant; tags: N-terminal GST; dsDNA, one strand shown. Put shortly:
as §1

A further experiment deals with T7, FEV (Homo sapiens, UniProt Q99581 1-238).
T7 sequence: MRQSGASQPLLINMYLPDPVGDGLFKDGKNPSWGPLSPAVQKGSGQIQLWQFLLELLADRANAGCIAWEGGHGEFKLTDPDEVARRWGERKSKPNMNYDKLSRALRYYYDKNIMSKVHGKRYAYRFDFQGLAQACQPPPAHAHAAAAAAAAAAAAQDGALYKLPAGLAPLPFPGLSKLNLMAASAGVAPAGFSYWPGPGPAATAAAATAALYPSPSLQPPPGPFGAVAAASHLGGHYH
To be noted: protein: recombinant; tags: N-terminal GST; dsDNA, one strand shown. In outline:
as §1

A further experiment concerns the target ETV5 (Homo sapiens, UniProt P41161 1-510). As to conditions: protein: recombinant; tags: N-terminal GST; dsDNA, one strand shown. In outline: as §1
Another experiment has as its target HSF1 (Homo sapiens, UniProt Q00613 1-529). As to conditions: protein: recombinant; tags: N-terminal GST; chain copies: 3; dsDNA, one strand shown. Put shortly:
as §1

A further experiment has as its target T8, SPIC (Homo sapiens, UniProt Q8N5J4 1-248).
T8 sequence: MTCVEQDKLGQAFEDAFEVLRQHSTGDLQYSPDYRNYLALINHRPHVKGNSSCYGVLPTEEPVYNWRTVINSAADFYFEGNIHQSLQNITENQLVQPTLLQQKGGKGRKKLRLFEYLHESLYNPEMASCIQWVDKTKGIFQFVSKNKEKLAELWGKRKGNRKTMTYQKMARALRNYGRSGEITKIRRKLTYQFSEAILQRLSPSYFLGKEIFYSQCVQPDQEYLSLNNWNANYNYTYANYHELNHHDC
To be noted: protein: recombinant; tags: N-terminal GST; dsDNA, one strand shown. In outline:
as §1

Another experiment has as its target ELF4 (Homo sapiens, UniProt Q99607 1-663). As to conditions: protein: recombinant; tags: N-terminal GST; dsDNA, one strand shown. In outline: as §1
Another experiment has as its target T9, ELK4 (Homo sapiens, UniProt P28324-2 1-405).
T9 sequence: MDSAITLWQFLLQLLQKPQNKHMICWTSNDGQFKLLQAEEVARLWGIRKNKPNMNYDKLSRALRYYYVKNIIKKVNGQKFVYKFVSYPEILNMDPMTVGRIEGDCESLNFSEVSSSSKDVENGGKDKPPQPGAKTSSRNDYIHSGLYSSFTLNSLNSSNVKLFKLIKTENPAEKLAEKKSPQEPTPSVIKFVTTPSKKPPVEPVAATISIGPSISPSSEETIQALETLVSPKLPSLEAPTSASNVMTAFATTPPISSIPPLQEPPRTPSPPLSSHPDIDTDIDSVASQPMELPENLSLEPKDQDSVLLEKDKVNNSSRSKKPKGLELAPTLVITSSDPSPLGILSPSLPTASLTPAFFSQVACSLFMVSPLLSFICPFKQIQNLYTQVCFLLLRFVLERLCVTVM
To be noted: protein: recombinant; tags: N-terminal GST; dsDNA, one strand shown. Put shortly:
as §1

For another experiment, the target named is T10, ETV2 (Homo sapiens, UniProt O00321 1-342).
T10 sequence: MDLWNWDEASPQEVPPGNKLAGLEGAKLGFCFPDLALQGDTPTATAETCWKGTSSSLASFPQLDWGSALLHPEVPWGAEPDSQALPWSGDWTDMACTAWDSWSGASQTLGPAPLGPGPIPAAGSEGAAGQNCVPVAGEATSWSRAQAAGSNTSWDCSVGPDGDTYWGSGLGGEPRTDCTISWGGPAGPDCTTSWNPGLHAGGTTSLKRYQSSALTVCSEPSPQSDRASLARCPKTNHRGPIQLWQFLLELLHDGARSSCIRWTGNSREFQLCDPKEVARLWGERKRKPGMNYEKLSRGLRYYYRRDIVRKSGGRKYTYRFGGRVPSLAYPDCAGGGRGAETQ
To be noted: protein: recombinant; tags: N-terminal GST; dsDNA, one strand shown. Put shortly:
as §1

In another experiment the target is T11, ELF3 (Homo sapiens, UniProt P78545 1-371).
T11 sequence: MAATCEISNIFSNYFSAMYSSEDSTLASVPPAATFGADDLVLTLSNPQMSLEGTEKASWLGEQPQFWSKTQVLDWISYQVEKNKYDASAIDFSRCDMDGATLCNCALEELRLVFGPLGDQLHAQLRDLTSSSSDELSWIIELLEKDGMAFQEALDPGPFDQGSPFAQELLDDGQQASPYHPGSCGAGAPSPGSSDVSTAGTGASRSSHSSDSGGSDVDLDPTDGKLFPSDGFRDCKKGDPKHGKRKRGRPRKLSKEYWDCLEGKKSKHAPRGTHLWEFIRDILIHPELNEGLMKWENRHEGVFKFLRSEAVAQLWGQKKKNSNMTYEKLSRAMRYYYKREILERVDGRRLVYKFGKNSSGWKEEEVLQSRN
As to conditions: protein: recombinant; tags: N-terminal GST; dsDNA, one strand shown. In outline:
as §1

In a further experiment the target is CRX (Homo sapiens, UniProt O43186 1-299). As to conditions: protein: recombinant; tags: N-terminal GST; dsDNA, one strand shown. In outline: as §1
Chain of CRX (O43186 whole entry): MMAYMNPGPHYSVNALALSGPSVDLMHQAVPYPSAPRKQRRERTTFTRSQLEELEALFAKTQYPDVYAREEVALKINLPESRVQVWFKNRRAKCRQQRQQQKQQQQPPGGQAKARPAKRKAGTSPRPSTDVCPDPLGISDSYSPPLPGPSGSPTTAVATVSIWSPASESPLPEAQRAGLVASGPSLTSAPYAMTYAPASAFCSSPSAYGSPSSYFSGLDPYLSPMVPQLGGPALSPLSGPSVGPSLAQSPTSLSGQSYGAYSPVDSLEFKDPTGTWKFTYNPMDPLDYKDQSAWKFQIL
The target of a further experiment is ETV1 (Homo sapiens, UniProt P50549 1-477). As to conditions: protein: recombinant; tags: N-terminal GST; dsDNA, one strand shown. Put shortly:
as §1

Chain of ELF4 (Q99607 whole entry): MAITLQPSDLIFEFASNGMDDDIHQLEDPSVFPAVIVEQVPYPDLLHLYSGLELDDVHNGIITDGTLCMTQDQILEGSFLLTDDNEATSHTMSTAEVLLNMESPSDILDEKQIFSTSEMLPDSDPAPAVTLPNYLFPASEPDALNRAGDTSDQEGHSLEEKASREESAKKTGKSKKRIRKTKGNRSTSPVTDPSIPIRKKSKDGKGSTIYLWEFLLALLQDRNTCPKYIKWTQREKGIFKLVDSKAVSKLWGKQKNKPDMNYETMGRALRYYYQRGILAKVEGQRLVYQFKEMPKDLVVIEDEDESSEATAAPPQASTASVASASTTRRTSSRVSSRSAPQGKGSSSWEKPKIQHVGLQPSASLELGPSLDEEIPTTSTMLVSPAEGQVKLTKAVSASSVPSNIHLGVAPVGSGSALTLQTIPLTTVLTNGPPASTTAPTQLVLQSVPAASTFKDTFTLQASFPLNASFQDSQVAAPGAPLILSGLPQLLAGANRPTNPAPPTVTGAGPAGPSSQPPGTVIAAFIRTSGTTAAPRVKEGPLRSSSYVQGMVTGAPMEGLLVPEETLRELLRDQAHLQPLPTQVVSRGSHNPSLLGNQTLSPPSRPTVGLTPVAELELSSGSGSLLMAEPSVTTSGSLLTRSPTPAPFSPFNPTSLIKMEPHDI
Chain of ETV5 (P41161 whole entry): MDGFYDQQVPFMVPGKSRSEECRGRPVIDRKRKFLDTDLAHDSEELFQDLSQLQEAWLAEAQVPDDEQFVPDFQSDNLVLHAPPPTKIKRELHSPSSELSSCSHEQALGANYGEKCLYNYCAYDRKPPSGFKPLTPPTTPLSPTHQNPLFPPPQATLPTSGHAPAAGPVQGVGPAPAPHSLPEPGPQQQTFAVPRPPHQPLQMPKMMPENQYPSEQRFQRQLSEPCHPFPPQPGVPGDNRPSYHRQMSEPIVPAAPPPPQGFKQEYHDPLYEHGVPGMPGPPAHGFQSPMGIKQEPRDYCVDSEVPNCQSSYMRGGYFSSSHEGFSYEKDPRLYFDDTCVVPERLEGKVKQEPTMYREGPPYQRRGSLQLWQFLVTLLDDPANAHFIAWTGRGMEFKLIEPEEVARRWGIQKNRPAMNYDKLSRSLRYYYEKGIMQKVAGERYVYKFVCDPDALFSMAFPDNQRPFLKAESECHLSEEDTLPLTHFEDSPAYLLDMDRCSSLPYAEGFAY
Chain of HSF1 (Q00613 whole entry): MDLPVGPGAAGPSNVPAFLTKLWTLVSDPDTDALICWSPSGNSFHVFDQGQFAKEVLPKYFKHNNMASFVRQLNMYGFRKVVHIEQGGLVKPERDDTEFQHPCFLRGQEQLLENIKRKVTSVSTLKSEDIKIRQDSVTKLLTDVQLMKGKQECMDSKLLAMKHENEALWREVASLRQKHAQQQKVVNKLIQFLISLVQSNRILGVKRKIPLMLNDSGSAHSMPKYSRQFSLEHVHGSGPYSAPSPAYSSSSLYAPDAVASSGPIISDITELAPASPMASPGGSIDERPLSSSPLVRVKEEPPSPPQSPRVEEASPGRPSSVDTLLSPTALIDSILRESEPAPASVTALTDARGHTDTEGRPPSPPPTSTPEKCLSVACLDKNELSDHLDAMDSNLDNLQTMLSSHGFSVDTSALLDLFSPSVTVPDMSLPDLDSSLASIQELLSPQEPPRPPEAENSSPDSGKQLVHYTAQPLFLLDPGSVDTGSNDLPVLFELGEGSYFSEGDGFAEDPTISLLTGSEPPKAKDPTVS
Chain of ETV1 (P50549 whole entry): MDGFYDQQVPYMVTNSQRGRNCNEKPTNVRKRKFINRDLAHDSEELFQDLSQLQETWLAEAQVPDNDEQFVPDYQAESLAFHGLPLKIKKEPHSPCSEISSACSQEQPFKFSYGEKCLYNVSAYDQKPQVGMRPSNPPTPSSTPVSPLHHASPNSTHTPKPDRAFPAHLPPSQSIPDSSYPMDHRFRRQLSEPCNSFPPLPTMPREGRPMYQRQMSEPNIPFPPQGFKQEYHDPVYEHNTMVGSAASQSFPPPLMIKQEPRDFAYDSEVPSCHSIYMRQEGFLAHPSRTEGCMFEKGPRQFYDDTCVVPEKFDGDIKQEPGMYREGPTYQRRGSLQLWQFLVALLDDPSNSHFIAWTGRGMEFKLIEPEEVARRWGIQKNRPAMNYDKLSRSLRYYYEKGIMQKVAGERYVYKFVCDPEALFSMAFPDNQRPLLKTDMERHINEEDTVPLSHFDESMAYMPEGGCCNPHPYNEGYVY

Consider CACTCT, for which the binding signal in the experiment with FLI1 is 1.27 fold enrichment (6-mer frequency, TF over GST control); with ELK1 it was 1.25 fold enrichment (6-mer frequency, TF over GST control); with GABPA, 1.19 fold enrichment (6-mer frequency, TF over GST control); with ERG it was 1.24 fold enrichment (6-mer frequency, TF over GST control); with ELF1 it was 1.36 fold enrichment (6-mer frequency, TF over GST control); with EHF, 1.38 fold enrichment (6-mer frequency, TF over GST control). The binding signal was 1.34 fold enrichment (6-mer frequency, TF over GST control) with SPI1; 1.23 fold enrichment (6-mer frequency, TF over GST control) with SPIB; 1.34 fold enrichment (6-mer frequency, TF over GST control) with ELK3; 1.24 fold enrichment (6-mer frequency, TF over GST control) in the experiment with FEV; 1.29 fold enrichment (6-mer frequency, TF over GST control) in the experiment with ETV5; 1.24 fold enrichment (6-mer frequency, TF over GST control) with HSF1. Besides, the binding signal with SPIC was 1.22 fold enrichment (6-mer frequency, TF over GST control); in the experiment with ELF4 it was 1.22 fold enrichment (6-mer frequency, TF over GST control); in the experiment with ELK4 it was 1.58 fold enrichment (6-mer frequency, TF over GST control); with ETV2, 1.37 fold enrichment (6-mer frequency, TF over GST control); with ELF3, 1.4 fold enrichment (6-mer frequency, TF over GST control); in the experiment with CRX it was 1.08 fold enrichment (6-mer frequency, TF over GST control). Further, the binding signal with ETV1 was 1.33 fold enrichment (6-mer frequency, TF over GST control).
